In the experiment the target is SUMO-conjugating enzyme UBC9 (Homo sapiens) (UniProt P63279). The experiment in a line: blockers of SAE1/SAE2–UBC9 SUMO transfer – biochemical, HTRF, uHTS, primary screen (AID 2006). As to conditions: HTRF SUMOylation assay, SAE1/SAE2 + UBC9, in vitro, at 35 µM, stronger effect = higher value.

We go through 58 molecules from PubChem BioAssay AID2006 (Sanford-Burnham Center for Chemical Genomics, 2009).

The structures appear in SMILES notation. The campaign covered roughly 290,000 compounds. About 1,000 (0.34%) were called active. This is one part of a sample in which actives are shown more often than they occur. Cut-off read from the data, not from the text of the source: active = inhibition above about 50% (passing the limit was not always enough); inconclusive = no clear call, values can overlap the other calls.

Chain of SUMO-conjugating enzyme UBC9 (Homo sapiens) (P63279 whole entry, looked up): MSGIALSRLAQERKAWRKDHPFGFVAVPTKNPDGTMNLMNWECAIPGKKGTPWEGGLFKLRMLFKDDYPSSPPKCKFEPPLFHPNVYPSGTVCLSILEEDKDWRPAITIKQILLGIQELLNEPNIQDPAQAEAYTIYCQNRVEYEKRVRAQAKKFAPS

As for `Cc1sc2ncn(CC(=O)NCCN(C)C)c(=O)c2c1S(=O)(=O)N1CCC(C)CC1`, the inhibition (in general, the relative decrease from the control value, in per cent) was -5.2% (inactive).

`CC(=O)N1c2ccc(S(=O)(=O)N3CCC(C(=O)NC4CCCC(C)C4C)CC3)cc2CC1C` (stereo unspecified): the inhibition was -4.4% (inactive).

`CCCCNC(=O)N(O)C1N(/N=C/c2ccc(N(C)C)cc2)C(=S)SC1(C)C` (stereo unspecified): the inhibition is 6.7% (inactive).

With `COc1cc(N/C=C2\CC(=O)NC(C)=C2C#N)cc(OC)c1OC`, the inhibition was 51.7% (active).

Regarding `CN(C(=O)COC(=O)c1nc(Cl)ccc1Cl)C1CCS(=O)(=O)C1` (stereo unspecified), the inhibition was -3.6% (inactive).

On to `Cc1cnc(C(=O)N2CCCC(N3CCN(c4ccccc4F)CC3)C2)cn1` (stereo unspecified), for which the inhibition was 5.2% (inactive).

Regarding `CC(C)c1nc(CNC(=O)CC2C(=O)NCCN2Cc2cccc(F)c2F)cs1` (stereo unspecified), the inhibition was -7.6% (inactive).

For the molecule `CC1CCCCC1NC(=O)CO/N=C/c1ccc(OC(F)F)cc1` (stereo unspecified), the inhibition is -15.8% (inactive).

Regarding `COc1cc(NC(=O)c2cncc(-c3ccc(C#N)cc3)c2)cc(C(=O)Nc2cccc(C(F)(F)F)c2)c1`, the inhibition is 71.3% (active). Besides, the inhibition (average of repeat tests) was 53.1%.

Regarding `O=[N+]([O-])c1cc(Cl)cc(/C=N/NC(=S)Nc2cc(S(=O)(=O)N3CCOCC3)ccc2Cl)c1O`, the inhibition is 99.5% (active).

With `O=c1oc2ccccc2cc1-c1csc(Nc2ccc(O)cc2)n1`, the inhibition is 7.7% (inactive).

Take `Cc1cccc(C)c1N1C(=O)CN(Cc2ccccc2)C1=S`: the inhibition is 3.1% (inactive).

Turning to `Cc1ccc2nc(-c3ccncc3)cc(C(=O)Nc3ccncc3)c2c1`, the inhibition is -4.4% (inactive).

Regarding `COc1ccc(CN2CC(C(=O)NCCc3ccc(Cl)cc3)CC2=O)cc1` (stereo unspecified), the inhibition was 10.3% (inactive).

For `CCOC(=O)C1=C(c2ccc(OC)cc2)C(=O)c2ccccc2C1=O`, the inhibition was 5.9% (inactive).

In the case of `Cc1ccc(N=C2NC(=O)/C(=C/C=C/c3ccco3)S2)cc1C`, the inhibition is 54.8% (active).

In the case of `COc1ccc(CN2C3CCCC2CC(NC(=O)c2cccc(F)c2)C3)cc1` (stereo unspecified), the inhibition was 8.9% (inactive).

On to `COc1ccc(NC(=O)CNC(=O)Cn2ccc3ccccc3c2=O)c(OC)c1`, for which the inhibition was 7.3% (inactive).

Consider `CC(C)(C)C(=O)Nc1ccc(-c2cn3cccnc3n2)cc1`, for which the inhibition is 37.2% (inactive).

Regarding `O=[N+]([O-])c1cc(S(=O)(=O)Nc2cccc(Cl)c2)ccc1N=Nc1c(O)[nH]c2ccccc12`, the inhibition was 67.7% (active).

Take `Cc1ccccc1N1CCN(C2CCCN(C(=O)c3cn4c(C)cccc4n3)C2)CC1` (stereo unspecified): the inhibition is -1.6% (inactive).

As for `CC(C)(C)c1ccc(NC(=O)NCc2ccco2)cc1`, the inhibition was -11.5% (inactive).

Consider `Clc1ccccc1CSc1nnc(-c2ccco2)c(-c2ccco2)n1`, for which the inhibition was 35.9% (inactive).

In the case of `CCCN1CC=C2C(C#N)=C(N)C(C#N)(C#N)C(c3cc(OC)ccc3OC)C2C1` (stereo unspecified), the inhibition is 34.3% (inactive).

With `O=C(CC1NCCc2ccccc21)Nc1cccc(Cl)c1` (stereo unspecified), the inhibition was -5.3% (inactive).

On to `Cc1ccc(/C=C/C(=O)Nc2cc(S(=O)(=O)N3CCCCCC3)ccc2OCC(F)(F)F)o1`, for which the inhibition was 25.6% (inactive).

As for `COc1cccc(S(=O)(=O)NCc2ccc(C(=O)NCc3ccccn3)cc2)c1`, the inhibition was 0.6% (inactive).

Turning to `O=C(NCc1ccccn1)c1ccc2nc(-c3ccco3)c(-c3ccco3)nc2c1`, the inhibition is 74.1% (active).

Turning to `CC(C)NS(=O)(=O)c1ccc(OCC(=O)NC2CCCCCC2)cc1`, the inhibition was 2.1% (inactive).

`Cc1[nH]c2c(C(=O)N3CCCC(CCC(=O)NCc4ccccc4F)C3)cccc2c1C` (stereo unspecified): the inhibition is -0.7% (inactive).

On to `CN(C(=O)COC(=O)c1cc(-c2ccco2)nc2ccccc12)C1CCS(=O)(=O)C1` (stereo unspecified), for which the inhibition was 51.3% (active).

`CCc1ccc(-c2nc(SCC(=O)NC3CCCC3)n[nH]2)cc1`: the inhibition is -14.4% (inactive).

As for `CCOc1ccc(NC(=O)CN2CCN(CC(=O)Nc3ccc(OC)cc3)CC2)cc1`, the inhibition is -4.3% (inactive).

On to `CC(C)(C)OC(=O)c1c(N)n(CCCN2CCCC2=O)c2nc3ccccc3nc12`, for which the inhibition is 62.9% (active). Also, the inhibition (average of repeat tests) was found to be 40.3%.

As to `COc1cc(C(=O)Nn2c(CC(C)C)nc3ccccc3c2=O)cc(OC)c1OC`, the inhibition is 7.6% (inactive).

With `CC(=O)Nc1cc2ccc(OC(C)=O)cc2oc1=O`, the inhibition was 43.7% (inactive).

For `CC1(C(=O)NCCc2c[nH]c3ccccc23)C=CC2(CCCCC2)N1C(=O)c1ccccc1` (stereo unspecified), the inhibition is 0.3% (inactive).

Regarding `Cc1c(C)c2c(OCC(=O)N[C@@H](C(=O)O)c3ccccc3)cc3c(c2oc1=O)CCC(C)(C)O3`, the inhibition is 44% (inactive).

For `CC(=O)N1CCC(N(C(=O)Nc2ccc(Cl)cc2)C(C)C)CC1`, the inhibition was 13.1% (inactive).

On to `Oc1ccc(CNc2ccccc2O)cc1`, for which the inhibition is 2.9% (inactive).

Turning to `CSc1nnc(SCc2nc3sc(C(=O)O)c(C)c3c(=O)[nH]2)s1`, the inhibition was 50.2% (active). Besides, the inhibition (average of repeat tests) is 70.2%.

Take `CC(=O)N1CCN(CC(=O)Nc2ccc(C)c(F)c2)CC1`: the inhibition was 6% (inactive).

As to `CC(C)CN(CC(C)C)C(=O)CN1c2cccc3cccc(c23)S1(=O)=O`, the inhibition was 14.7% (inactive).

On to `O=C(CN1CCN(C(=S)NC2CCCC2)CC1)Nc1ccc(Oc2ccccc2)cc1`, for which the inhibition was -21.3% (inactive).

For `CCc1nc2cccnc2n1-c1ccc(C(=O)O)cc1`, the inhibition was 10.1% (inactive).

As to `C=CCc1ccccc1OCC(O)CN1CCN(CCO)CC1` (stereo unspecified), the inhibition was 0.7% (inactive).

Turning to `O=C(CNC(=O)c1ccc(F)cc1)c1ccccc1`, the inhibition was -1.3% (inactive).

For `CCCCCCNS(=O)(=O)c1ccccc1Br`, the inhibition was 21.7% (inactive).

`Cc1ccc(Nc2nc(Cl)c(C=O)s2)cc1`: the inhibition was 16.9% (inactive).

On to `Cc1ccc(NC(=O)C2CCCN2S(=O)(=O)c2cccc3cccnc23)c(C)c1` (stereo unspecified), for which the inhibition was 4.8% (inactive).

As for `O=C(CCc1ccccc1)Nc1ccnn1C1CCN(Cc2ccc(OCCO)cc2)CC1`, the inhibition is 6.4% (inactive).

For `CCOC(=O)/C(=N\Nc1ccccc1[N+](=O)[O-])c1csc(Nc2ccccc2)n1`, the inhibition was 10.4% (inactive).

Regarding `O=C1Nc2cc(C(=O)N3CCC(N4CCCCC4)CC3)ccc2S/C1=C\c1ccccc1`, the inhibition is 10.8% (inactive).

For `Cc1ccc(C)c(SCc2nc3sc(C(=O)O)c(C)c3c(=O)[nH]2)c1`, the inhibition is 9.1% (inactive).

For `O=C(O)c1ccc(Cn2c(=S)[nH]c3cc(Cl)ccc3c2=O)cc1`, the inhibition was 1.5% (inactive).

On to `O=[N+]([O-])c1c(NCCO)cc(Sc2nc3ccccc3s2)c2nonc12`, for which the inhibition was 90.1% (active).

Take `Cc1ccc(OCc2n[nH]c(=S)n2-c2ccc(C)cc2)cc1`: the inhibition is 3.7% (inactive).

Consider `Cc1cc(C(F)F)nn1CC(=O)NC1CCCCCC1`, for which the inhibition is 2.2% (inactive).
